Assay results reported in PubChem BioAssay.
Activity calls are given as the source filed them.

Assays:
[1] = system: PRMT1 (protein arginine N-methyltransferase 1); test: PRMT1 binders on small-molecule microarrays, primary screen, biochemical, small-molecule microarray, 635 nm fluorescence (AID 1088); details: small-molecule microarray binding, higher = more signal;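 note: binding of Prmt1 protein to compounds spotted on small-molecule microarray slides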
[2] = yeast growth modulation, basal conditions, primary screen, YJM789 clinical isolate, OD600, 24 h (AID 1089);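 note: growth of clinical yeast isolate S. cerevisiae YJM 789 seeded 1000 cells per well; test concentration not given here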; details: S. cerevisiae YJM789 growth, higher = more signal, called active from +8 up or from −8 down
[3] = fission yeast growth modulation, primary screen, strain 972, OD600, 24 h, no modulator (AID 1090);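 note: basal condition with compound alone and no growth modifier present; test concentration not given here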; details: S. pombe 972 growth, higher = more signal, called active from +8 up or from −8 down
[4] = S. cerevisiae growth modulation with rapamycin, primary screen, strain BY4716, OD600, 96 h (AID 1091); details: higher = more signal, called active from +8 up or from −8 down; note: test concentration not given here
[5] = target: Torsin-1A-interacting protein 2 (Homo sapiens) (UniProt Q8NFQ8); test: LULL1 binders on small-molecule microarray, primary screen, cell lysate, human LULL1 lysate, 635/667 nm fluorescence (AID 1092); details: hLULL1 lysate binding, 635 nm fluorescence, higher = more signal;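 note: probe is lysate of COS7 cells overexpressing human LULL1; score merges per-feature 667 nm fluorescence with signal-to-noise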
[6] = E. coli growth modulation, two-sided OD650, primary screen, E. coli filamentation project, strain DRC41, 24 h (AID 1093); details: OD650, 24 h, higher = more signal, called active from +8 up or from −8 down;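 note: MC1000 strain lacking acrAB efflux and sulA so SOS filamentation is blocked; test concentration not given here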
[7] = small-molecule microarray binders of probe aLefty2, primary screen, biochemical, biotinylated probe, 635/667 nm fluorescence (AID 1094); details: higher = more signal;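 note: score merges spot fluorescence near 667 nm with spot signal-to-noise ratio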
[8] = system: Noggin (protein binding on small-molecule microarray); test: Noggin binders on small-molecule microarray, primary screen, biochemical, 635/667 nm fluorescence (AID 1095); details: 635 nm fluorescence, higher = more signal;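 note: score merges 667 nm feature fluorescence with signal to noise over triplicate slides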
[9] = target: Neurogenic locus notch homolog protein 3 (Homo sapiens) (UniProt Q9UM47); test: NOTCH3 binders on small-molecule microarray, primary screen, biochemical, 635/667 nm fluorescence (AID 1096); details: NOTCH3 binding, 635 nm fluorescence, higher = more signal
[10] = small-molecule microarray binders of probe aEGFR, primary screen, biochemical, biotinylated probe, 635/667 nm fluorescence (AID 1097); details: higher = more signal;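 note: probe is a biotinylated anti-EGFR antibody binding compounds printed on slides; score combines fluorescence near 667 nm and signal to noise of each spot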
[11] = system: Plasmodium falciparum Sir2 (PF13_0152, Sir2A); test: pfSir2 binders on small-molecule microarrays, primary screen, biochemical, small-molecule microarray, 635 nm fluorescence (AID 1098); details: small-molecule microarray binding, fluorescence 635 nm; higher = more signal;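 note: score merges spot fluorescence intensity with its signal-to-noise ratio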
[12] = small-molecule microarray binders of probe aDKK1, primary screen, biochemical, biotinylated probe, 635/667 nm fluorescence (AID 1099); details: higher = more signal;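 note: score merges 667nm spot fluorescence with signal to noise across triplicate slides; reference of the scale not given here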
[13] = small-molecule microarray binders of probe aCHRDL2, primary screen, biochemical, biotinylated probe, 635/667 nm fluorescence (AID 1100); details: higher = more signal
[14] = splicing luciferase reporter signal modulators, primary screen, spliceosome inhibition project, cell-based, HEK293, splice +/- reporter (AID 1101); details: luminescence, 24 h, higher = more signal, called active from +8 up or from −8 down;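 note: HEK293 cells carrying a splicing-competent luciferase reporter gene; test concentration not given here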
[15] = target: Fibroblast growth factor 10 (Homo sapiens) (UniProt O15520); test: FGF10 binders on small-molecule microarrays, primary screen, biochemical, small-molecule microarray, 635 nm fluorescence (AID 1102); details: FGF10 binding, fluorescence 635 nm, higher = more signal
[16] = system: glycogen synthase kinase-3 (GSK3A per assay name; protocol says GSK3B); test: GSK3 binders on small-molecule microarrays, primary screen, biochemical, small-molecule microarray, 635 nm fluorescence, GSK3A (AID 1103); details: small-molecule microarray binding, fluorescence 635 nm; higher = more signal; note: the record names both GSK3A and GSK3B
[17] = target: Epidermal growth factor receptor (Homo sapiens) (UniProt P00533); test: EGFR binders on small-molecule microarrays, primary screen, biochemical, small-molecule microarray, 635 nm fluorescence (AID 1104); details: EGFR binding, higher = more signal;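 note: score merges 667 nm emission intensity with spot signal to noise over triplicate slides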
[18] = target: Follistatin-related protein 3 (Homo sapiens) (UniProt O95633); test: FSTL3 binders on small-molecule microarrays, primary screen, biochemical, small-molecule microarray, 635 nm fluorescence (AID 1105); details: FSTL3 binding, higher = more signal;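 note: score merges emission near 667 nm and signal to noise per printed spot across three slides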
[19] = target: Dickkopf-related protein 1 (Homo sapiens) (UniProt O94907); test: DKK1 binders on small-molecule microarrays, primary screen, biochemical, small-molecule microarray, 635 nm fluorescence scan (AID 1106); details: DKK1 binding, higher = more signal;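 note: score merges emission near 667 nm with signal to noise over three replicate slides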
[20] = system: Inhibin beta A chain (activin A); test: INHBA (activin A) binders on microarrays, primary screen, biochemical, small-molecule microarray, 635 nm fluorescence scan (AID 1107); details: small-molecule microarray binding, higher = more signal;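 note: mouse activin A protein probed at 4.33 µg/mL on printed slides; score merges bound-protein fluorescence near 667 nm with spot signal-to-noise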

Follistatin-related protein 3 (Homo sapiens), sequence (O95633 whole entry, looked up): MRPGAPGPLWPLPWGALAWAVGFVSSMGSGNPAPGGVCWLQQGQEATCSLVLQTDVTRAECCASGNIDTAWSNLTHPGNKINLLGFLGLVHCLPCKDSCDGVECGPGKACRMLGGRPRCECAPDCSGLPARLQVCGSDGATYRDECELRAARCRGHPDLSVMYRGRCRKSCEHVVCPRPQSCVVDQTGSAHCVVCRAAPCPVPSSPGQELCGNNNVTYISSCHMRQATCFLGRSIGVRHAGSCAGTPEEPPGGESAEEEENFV
Fibroblast growth factor 10 (Homo sapiens), sequence (O15520 whole entry, looked up): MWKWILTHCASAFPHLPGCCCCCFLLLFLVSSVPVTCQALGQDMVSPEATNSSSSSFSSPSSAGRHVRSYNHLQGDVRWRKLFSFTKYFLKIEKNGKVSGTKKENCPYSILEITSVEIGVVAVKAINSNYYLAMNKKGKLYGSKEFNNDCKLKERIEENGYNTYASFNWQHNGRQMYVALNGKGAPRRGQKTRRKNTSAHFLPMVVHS
Epidermal growth factor receptor (Homo sapiens), sequence (P00533 whole entry, looked up): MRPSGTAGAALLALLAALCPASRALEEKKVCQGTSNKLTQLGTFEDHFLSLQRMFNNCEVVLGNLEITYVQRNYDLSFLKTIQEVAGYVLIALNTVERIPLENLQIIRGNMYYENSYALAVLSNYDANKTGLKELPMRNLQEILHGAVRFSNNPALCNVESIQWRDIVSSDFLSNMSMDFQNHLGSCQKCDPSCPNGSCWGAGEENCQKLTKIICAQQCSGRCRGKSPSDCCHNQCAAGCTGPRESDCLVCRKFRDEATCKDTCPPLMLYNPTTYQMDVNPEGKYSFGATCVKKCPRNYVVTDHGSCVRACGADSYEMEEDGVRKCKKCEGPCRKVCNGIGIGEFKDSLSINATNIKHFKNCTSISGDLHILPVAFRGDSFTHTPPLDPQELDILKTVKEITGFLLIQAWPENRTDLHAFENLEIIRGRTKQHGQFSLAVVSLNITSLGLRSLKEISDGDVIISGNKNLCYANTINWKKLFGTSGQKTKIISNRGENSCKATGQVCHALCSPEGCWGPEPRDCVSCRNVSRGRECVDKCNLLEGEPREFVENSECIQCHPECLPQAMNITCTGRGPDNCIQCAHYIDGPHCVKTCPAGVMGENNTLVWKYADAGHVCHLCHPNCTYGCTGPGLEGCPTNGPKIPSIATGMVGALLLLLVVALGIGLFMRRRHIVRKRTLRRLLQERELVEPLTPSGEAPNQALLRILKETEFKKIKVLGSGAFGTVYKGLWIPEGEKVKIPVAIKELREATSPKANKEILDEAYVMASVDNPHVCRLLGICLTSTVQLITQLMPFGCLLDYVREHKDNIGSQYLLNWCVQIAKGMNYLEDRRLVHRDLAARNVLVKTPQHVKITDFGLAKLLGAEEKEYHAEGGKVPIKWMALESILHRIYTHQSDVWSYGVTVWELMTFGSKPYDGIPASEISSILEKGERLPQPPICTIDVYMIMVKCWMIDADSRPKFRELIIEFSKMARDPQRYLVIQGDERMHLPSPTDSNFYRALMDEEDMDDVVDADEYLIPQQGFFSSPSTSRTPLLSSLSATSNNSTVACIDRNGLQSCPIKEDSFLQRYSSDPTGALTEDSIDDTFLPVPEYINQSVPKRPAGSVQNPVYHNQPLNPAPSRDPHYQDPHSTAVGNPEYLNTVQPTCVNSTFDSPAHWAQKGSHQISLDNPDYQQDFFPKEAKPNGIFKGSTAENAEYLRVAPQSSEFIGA
Torsin-1A-interacting protein 2 (Homo sapiens), sequence (Q8NFQ8 whole entry, looked up): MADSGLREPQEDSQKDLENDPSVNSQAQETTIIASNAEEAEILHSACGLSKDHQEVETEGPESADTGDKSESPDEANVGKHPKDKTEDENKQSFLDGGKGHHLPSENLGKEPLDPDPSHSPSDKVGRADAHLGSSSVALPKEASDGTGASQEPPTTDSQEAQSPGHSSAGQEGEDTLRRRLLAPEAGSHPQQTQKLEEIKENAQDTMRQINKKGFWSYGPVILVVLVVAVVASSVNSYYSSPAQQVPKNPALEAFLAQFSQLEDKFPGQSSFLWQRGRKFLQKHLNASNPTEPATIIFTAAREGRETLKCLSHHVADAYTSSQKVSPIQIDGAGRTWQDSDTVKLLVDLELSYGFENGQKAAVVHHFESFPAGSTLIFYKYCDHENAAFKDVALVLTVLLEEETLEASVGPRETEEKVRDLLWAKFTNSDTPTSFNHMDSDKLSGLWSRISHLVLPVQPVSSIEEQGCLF
Dickkopf-related protein 1 (Homo sapiens), sequence (O94907 whole entry, looked up): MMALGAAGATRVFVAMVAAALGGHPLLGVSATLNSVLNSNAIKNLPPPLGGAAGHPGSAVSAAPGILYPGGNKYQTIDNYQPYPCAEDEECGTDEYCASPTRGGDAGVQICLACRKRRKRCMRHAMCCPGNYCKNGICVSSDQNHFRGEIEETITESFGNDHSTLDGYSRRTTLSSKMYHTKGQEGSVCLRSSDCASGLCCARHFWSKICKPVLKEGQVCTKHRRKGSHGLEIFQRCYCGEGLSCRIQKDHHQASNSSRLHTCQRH
Neurogenic locus notch homolog protein 3 (Homo sapiens), sequence (Q9UM47 whole entry, looked up): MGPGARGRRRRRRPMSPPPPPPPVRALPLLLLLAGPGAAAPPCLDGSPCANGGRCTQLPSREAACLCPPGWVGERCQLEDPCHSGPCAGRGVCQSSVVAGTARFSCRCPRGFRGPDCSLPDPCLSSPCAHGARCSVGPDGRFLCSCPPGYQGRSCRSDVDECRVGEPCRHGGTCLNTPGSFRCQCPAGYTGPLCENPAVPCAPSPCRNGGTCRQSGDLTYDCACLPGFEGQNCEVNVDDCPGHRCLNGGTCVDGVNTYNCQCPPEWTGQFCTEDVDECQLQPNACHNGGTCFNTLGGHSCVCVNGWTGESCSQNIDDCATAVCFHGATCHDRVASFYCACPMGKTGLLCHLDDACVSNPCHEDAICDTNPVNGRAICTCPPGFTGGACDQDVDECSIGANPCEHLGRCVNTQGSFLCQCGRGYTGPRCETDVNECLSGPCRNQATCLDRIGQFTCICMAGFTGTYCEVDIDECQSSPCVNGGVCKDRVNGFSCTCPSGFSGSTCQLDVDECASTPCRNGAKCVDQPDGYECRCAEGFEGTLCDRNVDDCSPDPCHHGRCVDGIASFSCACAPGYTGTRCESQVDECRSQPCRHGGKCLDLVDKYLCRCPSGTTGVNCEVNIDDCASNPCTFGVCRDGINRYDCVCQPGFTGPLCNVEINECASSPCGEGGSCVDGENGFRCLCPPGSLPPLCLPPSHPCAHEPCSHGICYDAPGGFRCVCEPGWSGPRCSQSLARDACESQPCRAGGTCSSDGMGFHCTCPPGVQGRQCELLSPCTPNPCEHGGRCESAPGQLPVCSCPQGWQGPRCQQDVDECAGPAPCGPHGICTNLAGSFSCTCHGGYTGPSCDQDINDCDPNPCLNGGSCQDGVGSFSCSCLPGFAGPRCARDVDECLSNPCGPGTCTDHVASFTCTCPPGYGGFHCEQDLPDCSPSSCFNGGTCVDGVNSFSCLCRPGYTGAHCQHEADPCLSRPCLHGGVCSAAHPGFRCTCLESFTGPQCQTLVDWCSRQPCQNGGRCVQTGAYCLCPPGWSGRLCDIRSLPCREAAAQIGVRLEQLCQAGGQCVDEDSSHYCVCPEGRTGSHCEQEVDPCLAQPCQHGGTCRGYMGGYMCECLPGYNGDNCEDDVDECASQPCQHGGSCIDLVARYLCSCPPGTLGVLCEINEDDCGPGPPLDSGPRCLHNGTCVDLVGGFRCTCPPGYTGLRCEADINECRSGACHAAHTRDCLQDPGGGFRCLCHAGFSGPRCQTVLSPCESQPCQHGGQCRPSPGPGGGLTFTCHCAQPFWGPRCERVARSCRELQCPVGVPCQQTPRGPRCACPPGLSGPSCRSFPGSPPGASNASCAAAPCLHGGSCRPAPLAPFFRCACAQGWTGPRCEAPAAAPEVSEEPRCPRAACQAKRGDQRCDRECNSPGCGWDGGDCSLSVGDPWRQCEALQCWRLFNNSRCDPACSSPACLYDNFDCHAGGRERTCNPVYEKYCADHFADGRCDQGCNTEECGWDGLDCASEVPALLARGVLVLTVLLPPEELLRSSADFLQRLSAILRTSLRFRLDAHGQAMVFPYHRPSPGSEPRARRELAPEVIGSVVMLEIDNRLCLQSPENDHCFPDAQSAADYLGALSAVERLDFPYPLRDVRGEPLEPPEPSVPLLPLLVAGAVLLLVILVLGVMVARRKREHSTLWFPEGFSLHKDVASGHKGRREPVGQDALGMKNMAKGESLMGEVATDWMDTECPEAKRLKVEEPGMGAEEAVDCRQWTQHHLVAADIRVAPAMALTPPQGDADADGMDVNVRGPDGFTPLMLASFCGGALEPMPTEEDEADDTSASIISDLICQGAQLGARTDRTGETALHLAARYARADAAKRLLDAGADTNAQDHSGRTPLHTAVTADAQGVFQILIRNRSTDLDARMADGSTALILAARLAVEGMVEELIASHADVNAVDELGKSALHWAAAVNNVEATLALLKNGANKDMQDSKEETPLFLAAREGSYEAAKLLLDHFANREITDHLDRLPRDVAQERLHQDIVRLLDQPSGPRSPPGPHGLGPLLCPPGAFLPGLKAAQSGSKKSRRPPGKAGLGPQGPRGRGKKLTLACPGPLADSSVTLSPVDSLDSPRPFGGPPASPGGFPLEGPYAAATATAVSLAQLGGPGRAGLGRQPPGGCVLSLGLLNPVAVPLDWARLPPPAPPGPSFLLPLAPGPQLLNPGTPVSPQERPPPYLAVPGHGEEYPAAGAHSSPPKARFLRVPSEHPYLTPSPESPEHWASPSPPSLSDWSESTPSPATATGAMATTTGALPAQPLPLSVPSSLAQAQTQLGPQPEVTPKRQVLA

## COCCOC(=O)N1C(=O)[C@@]2(c3ccccc31)[C@H](C(=O)N1CCc3cc(OC)c(OC)cc3C1)[C@H]1C(=O)O[C@H](c3ccccc3)[C@H](c3ccccc3)N1[C@@H]2c1ccccc1OCCO
[1]
  composite z-score: 1.48
[2]
  z-score: 0.384 (inactive)
[3]
  z-score: -0.0822 (inactive)
[4]
  z-score: 5.51 (inactive)
[5]
  composite z-score: 2.14
[6]
  z-score: 2.8 (inactive)
[7]
  composite z-score: 0.0261
[8]
  composite z-score: 1.03
[9]
  composite z-score: 1.07
[10]
  composite z-score: -0.0717
[11]
  composite z-score: 1
[12]
  composite z-score: 0.401
[13]
  composite z-score: 0.339
[14]
  z-score: -0.237 (inactive)
[15]
  composite z-score: 0.626
[16]
  composite z-score: 1.28
[17]
  composite z-score: 0.329
[18]
  composite z-score: 0.606
[19]
  composite z-score: 0.214
[20]
  composite z-score: 0.635

## CCOC(=O)C[C@H]1[C@H](OC(=O)Cc2ccc3c(c2)OCO3)[C@@H](NC(=O)c2ccc3ccccc3c2)c2cc(OCCCO)ccc2N1C(=O)Cc1ccc(OC)cc1
[1]
  composite z-score: 0.842
[2]
  z-score: -2.93 (inactive)
[3]
  z-score: -0.366 (inactive)
[4]
  z-score: 0.227 (inactive)
[5]
  composite z-score: 1.73
[6]
  z-score: 1.28 (inactive)
[7]
  composite z-score: 0.164
[8]
  composite z-score: 0.233
[9]
  composite z-score: 0.719
[10]
  composite z-score: -0.0331
[11]
  composite z-score: 0.354
[12]
  composite z-score: 0.19
[13]
  composite z-score: 0.0248
[14]
  z-score: -1.83 (inactive)
[15]
  composite z-score: 0.491
[16]
  composite z-score: 0.397
[17]
  composite z-score: 0.373
[18]
  composite z-score: 0.439
[19]
  composite z-score: 0.435
[20]
  composite z-score: 0.147

## C=CCNC(=O)[C@@H]1[C@H]2C(=O)O[C@H](c3ccccc3)[C@H](c3ccccc3)N2[C@H](c2ccc(OCCO)cc2)[C@@]12C(=O)N(C(=O)OCCOC)c1ccc(C#CC3(O)CCCCCC3)cc12
[1]
  composite z-score: 1.56
[2]
  z-score: -1.05 (inactive)
[3]
  z-score: -1.64 (inactive)
[4]
  z-score: 3.24 (inactive)
[5]
  composite z-score: 1.6
[6]
  z-score: 2.89 (inactive)
[7]
  composite z-score: 0.505
[8]
  composite z-score: 0.205
[9]
  composite z-score: 0.955
[10]
  composite z-score: 0.108
[11]
  composite z-score: 1.12
[12]
  composite z-score: 0.342
[13]
  composite z-score: 0.375
[14]
  z-score: -0.929 (inactive)
[15]
  composite z-score: 0.325
[16]
  composite z-score: 0.871
[17]
  composite z-score: 0.432
[18]
  composite z-score: 0.702
[19]
  composite z-score: 0.125
[20]
  composite z-score: 1.34

## C=CCNC(=O)[C@H]1[C@@H]2C(=O)O[C@@H](c3ccccc3)[C@@H](c3ccccc3)N2[C@@H](c2ccc(O)cc2)[C@]12C(=O)Nc1ccc(C#CCNC(N)=O)cc12
[1]
  composite z-score: 0.0982
[2]
  z-score: -0.396 (inactive)
[3]
  z-score: -0.37 (inactive)
[4]
  z-score: 0.402 (inactive)
[5]
  composite z-score: 1.87
[6]
  z-score: 2.18 (inactive)
[7]
  composite z-score: -0.282
[8]
  composite z-score: -0.643
[9]
  composite z-score: -1.01
[10]
  composite z-score: -0.216
[11]
  composite z-score: 1.5
[12]
  composite z-score: 0.24
[13]
  composite z-score: 0.262
[14]
  z-score: -0.335 (inactive)
[15]
  composite z-score: -0.327
[16]
  composite z-score: -0.304
[17]
  composite z-score: -0.856
[18]
  composite z-score: -1.03
[19]
  composite z-score: -0.351
[20]
  composite z-score: 0.323

## COc1ccc(CCN2C(=O)[C@@]3(c4ccc([N+](=O)[O-])cc4)CC(=O)N(CC45CC6CC(CC(C6)C4)C5)[C@@H]3c3ccc(CO)cc32)cc1
[1]
  composite z-score: 1.55
[2]
  z-score: 0.0722 (inactive)
[3]
  z-score: -0.3 (inactive)
[4]
  z-score: -1.6 (inactive)
[5]
  composite z-score: 2.09
[6]
  z-score: -0.463 (inactive)
[7]
  composite z-score: 0.141
[8]
  composite z-score: -0.223
[9]
  composite z-score: 0.294
[10]
  composite z-score: -0.109
[11]
  composite z-score: 1.42
[12]
  composite z-score: 0.463
[13]
  composite z-score: 0.761
[14]
  z-score: -0.604 (inactive)
[15]
  composite z-score: -0.212
[16]
  composite z-score: 0.592
[17]
  composite z-score: -0.645
[18]
  composite z-score: -0.203
[19]
  composite z-score: -0.369
[20]
  composite z-score: 0.718
